# According to PubChem BioAssay (NCI):
# Compounds without any hit were thinned out: in the full panel of roughly 79,000, 15% have a hit. Values without a mark were called inactive. Calls of active or inactive are those of the source. No stated cut-off is given here; in the data, active means growth inhibition above about 70%; inactive means the rest.
# What was measured:
# [1] = NCI Yeast Anticancer Drug Screen. Data for the rad50 strain (AID 155);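 further: 0% = growth of vehicle-only cultures of the same strain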; settings: S. cerevisiae rad50 strain growth inhibition, hits give high values
# Outline: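 Vehicle-treated cultures provide the reference for the growth inhibition reported for compound-exposed, repair-deficient yeast.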
# [2] = NCI Yeast Anticancer Drug Screen. Data for the mec2-1 strain (AID 157); settings: S. cerevisiae mec2-1 strain, hits give high values
# Outline: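 Yeast mec2-1 mutant treated with compound. Readout: growth inhibition vs vehicle controls.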
# [3] = NCI Yeast Anticancer Drug Screen. Data for the sgs1 mgt1 strain (AID 161);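 further: 0% = growth of cultures given vehicle only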; settings: S. cerevisiae sgs1 mgt1 strain, hits give high values
# Outline: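 Mutant yeast exposed to compound; growth scored against vehicle-only wells.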
# [4] = NCI Yeast Anticancer Drug Screen. Data for the cln2 rad14 strain (AID 165);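 further: 0% = growth equal to vehicle treated cultures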; settings: S. cerevisiae cln2 rad14 strain, hits give high values
# Outline: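 cln2 rad14 yeast strain; compound exposure; growth inhibition read vs vehicle controls.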
# [5] = NCI Yeast Anticancer Drug Screen. Data for the bub3 strain (AID 167); settings: S. cerevisiae bub3 mutant strain, hits give high values
# Outline: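 Mutant yeast screening strain plus compound; vehicle-treated cultures serve as the 0% inhibition reference.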
# [6] = NCI Yeast Anticancer Drug Screen. Data for the mlh1 rad18 strain (AID 175); settings: S. cerevisiae mlh1 rad18 strain growth inhibition, hits give high values
# Outline: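 Yeast w/ defined DNA-repair lesions; compound exposure; growth vs vehicle controls → % inhibition.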
# [7] = at 5.0 µM (retest, dose inferred, filed as 0.5)
# [8] = at 50.0 µM (retest, dose inferred, filed as 5.0)
SMILES,"growth inhibition [1, 7]","growth inhibition [1, 8]",growth inhibition ([1]; at 50.0 µM),"growth inhibition [2, 7]","growth inhibition [2, 8]",growth inhibition ([2]; at 50.0 µM),"growth inhibition [3, 7]","growth inhibition [3, 8]",growth inhibition ([3]; at 50.0 µM),"growth inhibition [4, 7]","growth inhibition [4, 8]",growth inhibition ([4]; at 50.0 µM),"growth inhibition [5, 7]","growth inhibition [5, 8]",growth inhibition ([5]; at 50.0 µM),"growth inhibition [6, 7]","growth inhibition [6, 8]",growth inhibition ([6]; at 50.0 µM)
CCOC(=O)C1CSC(c2c(CO)cnc(C)c2O)N1 (configuration not stated),-1%,5%,47.6%,-8%,-3%,0.75%,-3%,2%,9.55%,4%,7%,-4.1%,2%,14%,10.8%,2%,5%,18.1%
O=C1C=CC(=O)N1c1ccc(Br)c(Cl)c1,101% (active),100% (active),68.7%,100% (active),100% (active),87.8% (active),21%,100% (active),80.3% (active),46%,100% (active),24.2%,37%,100% (active),66.6%,100% (active),100% (active),63.7%
CC(C)c1ccc2c(c1)CC[C@@H]1[C@](C)(CO)CCC[C@]21C,4%,94% (active),34.8%,4%,94% (active),89.8% (active),0%,99% (active),43.2%,2%,96% (active),68.2%,-3%,95% (active),89.1% (active),-16%,95% (active),97.3% (active)
O=c1c2ccccc2ncn1Cc1ccccc1[N+](=O)[O-],-2%,14%,-31.8%,-2%,7%,-9.1%,0%,23%,-7%,-11%,-17%,73.3% (active),-1%,42%,26.2%,0%,18%,-6.15%
Nc1cc2c(nc3c4ccccc4c(N)cc3[n+]2-c2cccc3ccccc23)c2ccccc12 (tested in a mixture with another compound),95% (active),92% (active),89.4% (active),62%,92% (active),90.2% (active),59%,94% (active),89.2% (active),31%,89% (active),84.5% (active),61%,91% (active),84.8% (active),79% (active),91% (active),89.8% (active)
COC(=O)C1CCC(=O)N1C(c1ccc(OC)cc1)c1cc(OC)c(OC)c(OC)c1 (configuration not stated),27%,45%,-33.5%,21%,15%,8.55%,32%,42%,1.95%,46%,40%,-7.4%,43%,41%,-8.55%,17%,20%,-10.2%
COc1ccc(C2=C(Cl)C(=O)N(c3ccc(O)cc3)C(=O)C2(Cl)Cl)cc1,18%,99% (active),57.7%,13%,99% (active),59.7%,31%,99% (active),57.2%,4%,98% (active),58%,3%,99% (active),47.9%,15%,98% (active),58.2%
O=C1C(=O)c2ccccc2C=C1Br,50%,99% (active),99% (active),91% (active),99% (active),99.2% (active),75% (active),99% (active),99.2% (active),67%,99% (active),98.2% (active),93% (active),99% (active),98.7% (active),85% (active),99% (active),98.8% (active)
COc1ccc2c(c1)OC(OC)(c1ccccc1)C(O)(OC)C2=O (configuration not stated),1%,21%,40.7%,-7%,22%,31.8%,3%,35%,59%,-9%,15%,7.25%,-1%,17%,20.4%,-4%,33%,44.4%
O=C1C(Cl)C(c2cc(Br)cc(Br)c2O)N1n1cnc2ccccc2c1=O (configuration not stated),15%,96% (active),89.8% (active),35%,94% (active),86.7% (active),25%,98% (active),94.5% (active),-16%,87% (active),59.2%,22%,98% (active),93% (active),20%,98% (active),97.7% (active)
CCCCCCCCCCCCOC(=O)C[n+]1cccc(C(=O)Nc2ccccc2)c1,96% (active),98% (active),99.2% (active),97% (active),99% (active),99.4% (active),95% (active),99% (active),99.5% (active),96% (active),99% (active),98.9% (active),96% (active),98% (active),98.8% (active),99% (active),99% (active),99.2% (active)
COc1ccc2c(c1)CC1c3c(ccc(OC)c3O)CC2N1C (configuration not stated),-15%,56%,86.7% (active),-44%,37%,91.3% (active),-6%,59%,93.7% (active),-24%,52%,92.5% (active),-4%,75% (active),92% (active),-55%,61%,89.5% (active)
C#CC[N+](CC)(CC)CCNC(=O)CCCCCCCCCCCCCCC,97% (active),99% (active),99.5% (active),81% (active),99% (active),99.7% (active),98% (active),100% (active),99.6% (active),51%,99% (active),98.8% (active),92% (active),99% (active),99.6% (active),49%,99% (active),99.5% (active)
O=c1[nH]c2c([N+](=O)[O-])cc(Cl)cc2nc1/C=C(\O)c1ccc2ccccc2c1,-4%,95% (active),74.3% (active),7%,98% (active),72.9% (active),-8%,95% (active),90.1% (active),6%,94% (active),49.1%,-9%,97% (active),70% (active),25%,96% (active),71.5% (active)
CCCCCCCOC(=O)c1cc2cc(C(CC)C(CC)c3ccc(O)cc3)ccc2oc1=O (configuration not stated),23%,47%,83.1% (active),37%,23%,91.3% (active),47%,65%,82% (active),30%,74% (active),87.4% (active),11%,45%,68.9%,41%,57%,88.9% (active)
O=S1(=O)CC2C1C1(Cl)OC2(Cl)c2ccccc21 (configuration not stated),2%,13%,75.2% (active),16%,9%,-9.25%,2%,6%,31.1%,-45%,17%,-1.65%,-3%,-9%,21.4%,1%,1%,27.6%
CC1(C)CC(=O)C2=C(C1)OC1=C(CC(C)(C)CC1=O)C2c1ccccc1[N+](=O)[O-] (configuration not stated),22%,22%,-21.8%,16%,12%,-13.3%,25%,19%,-13.5%,23%,41%,-7.3%,9%,5%,-17.6%,24%,27%,-17.1%
Cc1ccc(C2SCC(=O)N2c2ccc(-n3c(-c4ccccc4)nc4ccccc4c3=O)cc2)cc1 (configuration not stated),-16%,90% (active),75.3% (active),-8%,55%,67.5%,-10%,81% (active),77.2% (active),-16%,87% (active),83.2% (active),-24%,74% (active),72.7% (active),-8%,88% (active),79.8% (active)
O=C(O)C(O)Cc1ccc(O)cc1 (configuration not stated),-150%,-144%,-3.2%,-46%,-51%,1.1%,-61%,-61%,3.7%,-62%,-69%,39.2%,-70%,-86%,-13.3%,-140%,-122%,-6.4%
